The list is not random: actives were taken first. Their share in the collection is about 12%.
USP28 inh: inhibitors of human USP28 deubiquitinase | purified USP28, Ub-rhodamine cleavage fluorescence, 30 min | inhibition, % at 25 µM | 47,000 compounds, 3% hits | Ubiquitin carboxyl-terminal hydrolase 28 (Homo sapiens), Q96RU2
Target sequence (Q96RU2 whole entry, looked up): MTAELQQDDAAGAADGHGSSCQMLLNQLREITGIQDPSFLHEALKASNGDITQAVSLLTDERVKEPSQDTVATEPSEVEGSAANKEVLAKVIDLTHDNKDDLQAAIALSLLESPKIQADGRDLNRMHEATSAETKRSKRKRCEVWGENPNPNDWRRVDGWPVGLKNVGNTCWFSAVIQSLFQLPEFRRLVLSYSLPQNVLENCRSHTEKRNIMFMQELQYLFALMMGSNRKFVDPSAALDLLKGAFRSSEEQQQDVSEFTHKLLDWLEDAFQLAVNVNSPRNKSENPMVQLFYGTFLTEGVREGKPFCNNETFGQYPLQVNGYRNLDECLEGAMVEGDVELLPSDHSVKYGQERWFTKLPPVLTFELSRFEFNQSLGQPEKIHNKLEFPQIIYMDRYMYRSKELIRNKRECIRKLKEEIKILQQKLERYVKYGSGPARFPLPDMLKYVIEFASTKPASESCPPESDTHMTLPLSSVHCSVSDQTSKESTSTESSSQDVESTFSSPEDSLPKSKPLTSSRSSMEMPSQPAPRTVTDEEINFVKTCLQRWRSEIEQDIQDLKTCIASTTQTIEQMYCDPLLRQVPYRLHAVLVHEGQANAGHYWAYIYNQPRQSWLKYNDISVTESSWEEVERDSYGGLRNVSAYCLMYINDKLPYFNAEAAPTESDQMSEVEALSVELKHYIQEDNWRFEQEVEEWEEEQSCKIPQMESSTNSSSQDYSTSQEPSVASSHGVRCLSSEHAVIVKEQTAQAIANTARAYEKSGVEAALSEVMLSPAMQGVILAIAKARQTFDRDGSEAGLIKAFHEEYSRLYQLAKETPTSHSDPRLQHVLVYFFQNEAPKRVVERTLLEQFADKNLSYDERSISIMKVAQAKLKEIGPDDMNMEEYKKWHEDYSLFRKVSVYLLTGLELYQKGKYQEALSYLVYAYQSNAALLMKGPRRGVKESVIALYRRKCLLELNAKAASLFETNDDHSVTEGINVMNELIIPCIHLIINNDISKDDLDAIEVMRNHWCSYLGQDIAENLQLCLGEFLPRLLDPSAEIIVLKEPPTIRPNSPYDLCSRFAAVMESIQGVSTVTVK
USP30 inh: inhibitors of human USP30 deubiquitinase; inhibition, % at 25 µM; Ubiquitin carboxyl-terminal hydrolase 30 (Homo sapiens), Q70CQ3; purified USP30, Ub-rhodamine cleavage fluorescence; 47,000 compounds, 5.3% hits
OTUD3 block: inhibitors of human OTUD3 deubiquitinase; OTU domain-containing protein 3 (Homo sapiens), Q5T2D3; purified OTUD3, Ub-rhodamine fluorescence, 2 h; inhibition, % at 25 µM; 47,000 compounds, 0.7% hits
USP17 block: inhibitors of human USP17 deubiquitinase; inhibition, % at 50 µM; purified USP17, Ub-rhodamine cleavage fluorescence, 3 h; Ubiquitin carboxyl-terminal hydrolase 17-like protein 5 (Homo sapiens), A8MUK1; 47,000 compounds, 6.5% hits
Numbers without * were called inactive; · = not tested or not shown. Rule as the data show it: active = inhibition above about 30%; inactive = the rest.

SMILES | USP28 inh | USP30 inh | OTUD3 block | USP17 block
Fc1ccc(-c2nc(C3CC3)ncc2-c2nnnn2-c2ccccc2)c(F)c1 | 13 | 19 | 10 | 12
O=C(CC1CCCC1)Nc1cccn2nc(-c3cccnc3)nc12 | 3 | 14 | 13 | 8
Cc1nc(N2CCCC2)ncc1-c1cc(=O)[nH]c(NCCc2ccccc2)n1 | 5 | 64* | 5 | 50*
N#Cc1ccc(NCC(=O)N2CCCCCC2c2ccncc2)cc1 (centres undefined) | 6 | 11 | 9 | 4
CCCCc1nc2sc3c(SCC(=O)Nc4cccc(C)c4)ncnc3c2c2c1CCC2 | 4 | -12 | -8 | 64*
O=C(c1cc2occc2c(Nc2ccc(F)cc2)n1)N1CCN(c2ccccn2)CC1 | 13 | 27 | 6 | 34*
COC(=O)COc1ccc(/C=N/NC(=O)c2ccc(CN3CCc4ccccc4C3)cc2)cc1 | 17 | 54* | -4 | 25
OCCCNc1cc(-c2cccc(C(F)(F)F)c2)nc(-c2ccccn2)n1 | -9 | -12 | -6 | -42
O=C(Cn1c(=O)n(Cc2ccc3c(c2)OCO3)c(=O)c2ncccc21)c1ccc(Cl)cc1 | -8 | 62* | 1 | 5
Fc1ccccc1Cc1nc(-c2ccc3nncn3c2)no1 | 53* | 0 | 0 | ·
O=C(NC1CCCC1)C(c1ccc(N2CCOCC2)cc1)N(C(=O)c1ccco1)c1cccc(C(F)(F)F)c1 (centres undefined) | -2 | 4 | 1 | 5
c1cc(-c2noc(C3CCCO3)n2)ccc1-c1csc(C2CC2)n1 (centres undefined) | 40* | -27 | 5 | 3
Cc1cccc(S(=O)(=O)N2CCC3(CC2)COCCN(Cc2cccnc2)C3)c1 | 0 | -6 | 4 | -6
Cc1ccc(S(=O)(=O)NC(=O)c2cc(C)n(-c3cc(C)nc4ccccc34)c2C)cc1 | 0 | -12 | 1 | -10
CC(C)CCn1c(=O)c2ccccc2n2c(CCC(=O)NC3CCCCCC3)nnc12 | 16 | 50* | 38* | 41*
CC(=O)c1ccc(N2CCN(S(=O)(=O)c3ccc4c(c3)OCC(=O)N4)CC2)cc1 | 7 | 14 | 8 | 2
COc1ccccc1-c1noc(Cn2cnc3c(nnn3Cc3ccc(F)cc3)c2=O)n1 | 3 | 15 | -2 | -4
O=C(Cc1ccccc1F)N1CCC2(CC1)CC1(CO2)Nc2ccccc2-n2cccc21 (centres undefined) | 1 | -17 | 2 | 53*
COc1cccc(N2C(=O)c3cccnc3C2Nc2ccc(C)cc2)c1 (centres undefined) | -13 | -22 | -22 | -17
Cc1cc(=O)n(CC(=O)NCc2ccc(F)cc2F)c(N2CCOCC2)n1 | -6 | -34 | -3 | 4
Cc1ccc([C@H]2C[C@@H](O)[C@@H](O)[C@@H]2NC(=O)c2ccccc2)cc1 | 4 | 37* | 5 | 23
CS(=O)(=O)c1ccc(C(=O)N(CCc2ccccc2)C2CCN(CCc3ccc(Cl)cc3)CC2)cc1 | -32 | -30 | -14 | -3
Cn1ncc2c(=O)n(Cc3cccc(Cl)c3)cnc21 | 65* | 26 | 12 | 10
COc1ccc2nc(N(Cc3ccncc3)C(=O)c3ccccc3)sc2c1 | 0 | -5 | 0 | 3
COc1ccccc1-c1noc(C2CCCN2C(=O)Nc2cccc(C)c2C)n1 (centres undefined) | 8 | 49* | 20 | 23
SMILES | USP28 inh | USP30 inh | OTUD3 block | USP17 block
COc1ccc(Cn2nc(-c3ccccc3)cc2-c2ccccc2O)cc1 | 21 | 43* | 23 | 12
COc1ccc(CCNC(=O)COc2cc(C)c3ccc(OC)cc3n2)cc1 | -5 | -31 | -7 | 46*
COc1cc(OC)cc(-c2nc(-c3cn(-c4cccc(F)c4)nn3)no2)c1 | 22 | 65* | 21 | 1
Nc1c(C(=O)Nc2ccc3c(c2)OCO3)sc2nc(-c3cccnc3)ccc12 | 33* | -2 | 0 | 61*
O=C(CN1C(=O)c2ccccc2Sc2ccc(C(=O)N3CCCC3)cc21)NCc1ccco1 | -26 | -134 | -7 | 0
c1ccc(-n2ncc3c(NCC4CCCO4)ncnc32)cc1 (centres undefined) | 6 | 31* | 11 | 15
COc1ccc(CNC(=O)CCc2ccc3nc(NC(=O)C(C)C)sc3c2)cc1 | 0 | 33* | 0 | 11
CCCCN(C)C(=O)C1CCCN(c2cnc3nccnc3c2)C1 (centres undefined) | -91 | -345 | -85 | -92
COc1ccc(S(=O)(=O)N2CCC(Cc3ccccc3)CC2)cc1NC(C)=O | 14 | 35* | 10 | 21
Cc1cc(N2CCN(c3ncccn3)CC2)nc2ccc(NC(=O)C3CCC(C(C)(C)C)CC3)cc12 (centres undefined) | 0 | 0 | -6 | 2
CN1C(=O)COc2cc(-c3noc(C(=O)NCc4ccccc4)n3)ccc21 | 7 | 19 | 15 | 44*
CCn1c(=O)c2ccccc2n(Cc2nc(-c3ccccc3OC)no2)c1=O | 1 | 6 | 6 | 56*
CC1CCN(c2ccc3nnc(CCC(=O)NCCN4CCN(C)CC4)n3n2)CC1 | 8 | 19 | 7 | 2
Cc1ccc(OCC(=O)Nc2cc(NC(=O)c3ccco3)ccc2C)cc1C | 45* | 66* | -2 | 60*
Cc1ccccc1[C@H]1C[C@@H](O)[C@@H](O)[C@@H]1NC(=O)c1cccc(C#N)c1 | 9 | 47* | 9 | 20
Cc1cc(C(=O)Nc2ccc3c(c2)OCCO3)no1 | 63* | 0 | 0 | -5
Cc1ccc(O)c(-c2cc(C(=O)Nc3ccccc3Cl)[nH]n2)c1 | 6 | 27 | -7 | 68*
COc1ccccc1C(=O)N1C[C@H]2N(C)C(=O)c3ccccc3C(=O)[C@@]2(C)C1 | 5 | 3 | 4 | 2
O=C(c1cc(C2CC2)on1)N1CCc2ccccc2C1 | 0 | -33 | -3 | -5
CCOc1ccc(Nc2cc(C(=O)NCCc3ccccc3)c3ccccc3n2)cc1 | -10 | 12 | -4 | 56*
CCOc1ccc(N2C(=O)N(CC(=O)c3ccc(F)cc3)c3ccccc3S2(=O)=O)cc1 | 14 | 13 | 7 | 13
COc1ccc(CN2C[C@@H]3C[C@]3(c3ccccc3)C(=O)c3ncccc32)cc1 | -7 | -108 | -10 | 60*
Cn1c(=O)[nH]c2cc(-c3noc(C4CC(=O)N(c5ccccc5)C4)n3)ccc21 (centres undefined) | -9 | -11 | -3 | 32*
O=S(=O)(c1cccnc1)N1CCC(O)(CN2CCCC2)C1 (centres undefined) | 12 | 21 | 8 | 16
COc1ccc(CCNC(=O)CCn2c(=O)c3ccccc3n(Cc3ccc(F)cc3)c2=O)cc1OC | 31* | 43* | 23 | 46*
SMILES | USP28 inh | USP30 inh | OTUD3 block | USP17 block
COc1ccc(S(=O)(=O)N2CCC(c3ncc(C)[nH]3)C2)cc1 (centres undefined) | 9 | 31* | 12 | 12
COC1=C2C[C@@H](C)C[C@H](OC)[C@H](O)[C@@H](C)/C=C(\C)[C@H](OC(N)=O)[C@@H](OC)/C=C\C=C(/C)C(=O)NC(=CC1=O)C2=O | 6 | -5 | 0 | -2
CCN1CCN(c2ccc(C(=O)OC)cc2NC(=O)c2sc3cc(Cl)ccc3c2Cl)CC1 | 13 | 48* | 14 | 12
CN1CCOCC2(CCCN(C(=O)c3ccc(-n4cccc4)cc3)C2)C1 (centres undefined) | 3 | -10 | 0 | -28
CC(C)c1nc(SCc2nc3ccccc3c(=O)n2-c2ccccc2)c2ccccc2n1 | -10 | -6 | -11 | 9
Cc1nc(-c2cccc(NC(=O)c3ccc(C#N)cc3)c2)no1 | · | · | 5 | 17
COc1ccc(C2C3=C(CC(C)(C)CC3=O)Nc3ccccc3N2C(=O)c2ccccc2)cc1 (centres undefined) | -7 | -5 | 0 | 35*
CCOc1cc(=O)c(C(=O)Nc2ccc(C#N)cc2)nn1-c1ccccc1 | -10 | 0 | -9 | -3
